Results reported in the supplement of paper PMC10849652.
Targets with a hit are over-represented here; the source holds about 7,900 in all. About 0.6% of all pairs of compound and target were hits. Unmarked numbers belong to inactive results.

What was measured:
Experiment in all cases: log2 fold change, soluble protein after heating vs DMSO (PISA); higher = thermal stabilisation; K562 cells, 10 uM, 30 min; active = over 0.2 and 3.5 SD of the protein, either way, in both replicates (recomputed)
[1] = compound: CS(=O)(=O)c1ccc(-c2cnc(N)c(C(=O)Nc3ccccc3)n2)cc1
Outline: (§1)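 K562 cells at 2×10^6 cells/mL were treated with 10 μM compound for 30 min. Aliquots were heated for 3 min across 48°C-58°C, pooled, and extracted in PBS with 0.5% NP-40 at 4°C; soluble protein was the supernatant after 21,000xg for 90 min. Soluble protein was quantified by TMTpro 16plex LC-MS/MS with channel sums equalised, and reported as log2 fold change in thermal stability against DMSO controls, with values from duplicates.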

crizotinib = compound: C[C@@H](Oc1cc(-c2cnn(C3CCNCC3)c2)cnc1N)c1c(Cl)ccc(F)c1Cl [crizotinib]
Outline: as §1

[2] = compound: C[C@@H]1COCCN1C2=NC(=NC(=C2)C3(CC3)S(=O)(=O)C)C4=C5C=CNC5=CC=C4
Outline: as §1

[3] = compound: C[C@H](C1=CC=C(C=C1)C(=O)NC2=C3C=CNC3=NC=C2)N
Outline: as §1

duvelisib = compound: C[C@H](Nc1ncnc2nc[nH]c12)c1cc2cccc(Cl)c2c(=O)n1-c1ccccc1 [duvelisib]
Outline: as §1

gandotinib = compound: Cc1cc(Nc2cc(CN3CCOCC3)c3nc(C)c(Cc4ccc(Cl)cc4F)n3n2)n[nH]1 [gandotinib]
Outline: as §1

tozasertib = compound: Cc1cc(Nc2cc(N3CCN(C)CC3)nc(Sc3ccc(NC(=O)C4CC4)cc3)n2)n[nH]1 [tozasertib]
Outline: as §1

[4] = compound: Cc1cc(SCc2sc(-c3ccc(C(F)(F)F)cc3)nc2C)ccc1OCC(=O)O
Outline: as §1

doramapimod = compound: Cc1ccc(-n2nc(C(C)(C)C)cc2NC(=O)Nc2ccc(OCCN3CCOCC3)c3ccccc23)cc1 [doramapimod]
Outline: as §1

ispinesib = compound: Cc1ccc(C(=O)N(CCCN)[C@@H](c2nc3cc(Cl)ccc3c(=O)n2Cc2ccccc2)C(C)C)cc1 [ispinesib]
Outline: as §1

bafetinib = compound: Cc1ccc(NC(=O)c2ccc(CN3CC[C@H](N(C)C)C3)c(C(F)(F)F)c2)cc1Nc1nccc(-c2cncnc2)n1 [bafetinib]
Outline: as §1

[5] = compound: Cc1cccc(CC(=O)N2CCc3c2ccc(-c2cn(C)c4ncnc(N)c24)c3F)n1
Outline: as §1

nilotinib = compound: Cc1cn(-c2cc(NC(=O)c3ccc(C)c(Nc4nccc(-c5cccnc5)n4)c3)cc(C(F)(F)F)c2)cn1 [nilotinib]
Outline: as §1

[6] = compound: Cc1nc(Nc2n[nH]c3c2CN(C(=O)N[C@H](CN(C)C)c2ccccc2)C3(C)C)c2sccc2n1
Outline: as §1

dasatinib = compound: Cc1nc(Nc2ncc(C(=O)Nc3c(C)cccc3Cl)s2)cc(N2CCN(CCO)CC2)n1 [dasatinib]
Outline: as §1

[7] = compound: Cc1ncc(-c2ccnc(Nc3ccc(S(C)(=O)=O)cc3)n2)n1C(C)C
Outline: as §1

[8] = compound: Cn1cc(-c2ccc3c(c2)CCN3C(=O)Cc2cccc(C(F)(F)F)c2)c2c(N)ncnc21
Outline: as §1

[9] = compound: Cn1cc(-c2ccc3nnc(C(F)(F)c4ccc5ncccc5c4)n3n2)cn1
Outline: as §1

tipifarnib = compound: Cn1cncc1[C@@](N)(c1ccc(Cl)cc1)c1ccc2c(c1)c(-c1cccc(Cl)c1)cc(=O)n2C [tipifarnib]
Outline: as §1

mubritinib = compound: FC(F)(F)c1ccc(/C=C/c2nc(COc3ccc(CCCCn4ccnn4)cc3)co2)cc1 [mubritinib]
Outline: as §1

## NUCKS1 (UniProt Q9H1E3)
UniProt Q9H1E3, sequence (Q9H1E3 whole entry, looked up): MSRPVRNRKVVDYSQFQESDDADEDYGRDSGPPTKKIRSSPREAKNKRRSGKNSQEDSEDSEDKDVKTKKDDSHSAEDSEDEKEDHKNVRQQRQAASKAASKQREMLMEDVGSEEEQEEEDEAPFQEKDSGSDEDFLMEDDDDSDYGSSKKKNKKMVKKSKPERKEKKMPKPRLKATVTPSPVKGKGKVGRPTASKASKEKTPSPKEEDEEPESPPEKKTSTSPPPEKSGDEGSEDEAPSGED
[1]
  log2 fold change: -0.147
crizotinib
  log2 fold change: 0.274 (active)
[2]
  log2 fold change: -0.133
[3]
  log2 fold change: 0.029
duvelisib
  log2 fold change: 0.005
gandotinib
  log2 fold change: 0.001
tozasertib
  log2 fold change: -0.064
[4]
  log2 fold change: -0.089
doramapimod
  log2 fold change: -0.03
ispinesib
  log2 fold change: 0.168
bafetinib
  log2 fold change: -0.114
[5]
  log2 fold change: -0.128
nilotinib
  log2 fold change: -0.028
[6]
  log2 fold change: -0.13
dasatinib
  log2 fold change: 0.037
[7]
  log2 fold change: 0.169
[8]
  log2 fold change: 0.005
[9]
  log2 fold change: 0.055
tipifarnib
  log2 fold change: 0.059
mubritinib
  log2 fold change: 0.034

## MTHFD1 (UniProt P11586)
UniProt P11586, sequence (P11586 whole entry, looked up): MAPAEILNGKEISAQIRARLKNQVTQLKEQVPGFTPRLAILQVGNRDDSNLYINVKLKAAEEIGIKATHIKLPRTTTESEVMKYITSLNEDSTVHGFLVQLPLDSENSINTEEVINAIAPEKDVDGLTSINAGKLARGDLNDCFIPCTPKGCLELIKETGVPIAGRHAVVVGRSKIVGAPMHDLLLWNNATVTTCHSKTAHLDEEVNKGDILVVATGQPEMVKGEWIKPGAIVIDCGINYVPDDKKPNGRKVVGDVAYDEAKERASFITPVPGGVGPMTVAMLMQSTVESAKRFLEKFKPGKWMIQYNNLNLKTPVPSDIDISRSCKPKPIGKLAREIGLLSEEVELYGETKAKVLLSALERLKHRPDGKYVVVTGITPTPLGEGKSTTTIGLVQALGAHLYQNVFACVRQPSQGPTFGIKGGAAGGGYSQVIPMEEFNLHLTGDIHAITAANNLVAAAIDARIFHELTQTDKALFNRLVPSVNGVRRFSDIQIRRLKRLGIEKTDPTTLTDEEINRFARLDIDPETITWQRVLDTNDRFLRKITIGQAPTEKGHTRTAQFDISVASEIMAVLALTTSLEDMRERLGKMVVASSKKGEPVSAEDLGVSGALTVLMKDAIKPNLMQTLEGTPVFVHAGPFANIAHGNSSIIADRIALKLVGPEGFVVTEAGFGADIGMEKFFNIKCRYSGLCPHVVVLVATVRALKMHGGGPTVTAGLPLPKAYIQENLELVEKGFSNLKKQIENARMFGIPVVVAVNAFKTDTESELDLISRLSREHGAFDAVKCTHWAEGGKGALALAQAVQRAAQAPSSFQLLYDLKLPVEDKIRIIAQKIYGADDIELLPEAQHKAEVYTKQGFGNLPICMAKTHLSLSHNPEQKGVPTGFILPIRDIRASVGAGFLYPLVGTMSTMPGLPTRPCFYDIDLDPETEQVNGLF
[1]
  log2 fold change: 0.101
crizotinib
  log2 fold change: -0.15
[2]
  log2 fold change: 0.107
[3]
  log2 fold change: -0.003
duvelisib
  log2 fold change: 0.016
gandotinib
  log2 fold change: -0.077
tozasertib
  log2 fold change: -0.054
[4]
  log2 fold change: 0.054
doramapimod
  log2 fold change: -0.053
ispinesib
  log2 fold change: -0.021
bafetinib
  log2 fold change: 0.077
[5]
  log2 fold change: 0.096
nilotinib
  log2 fold change: 0.214 (active)
[6]
  log2 fold change: -0.051
dasatinib
  log2 fold change: -0.135
[7]
  log2 fold change: 0.019
[8]
  log2 fold change: 0.069
[9]
  log2 fold change: 0.021
tipifarnib
  log2 fold change: -0.088
mubritinib
  log2 fold change: 0.122

## NCOA7 (UniProt Q8NI08)
UniProt Q8NI08, sequence (Q8NI08 whole entry, looked up): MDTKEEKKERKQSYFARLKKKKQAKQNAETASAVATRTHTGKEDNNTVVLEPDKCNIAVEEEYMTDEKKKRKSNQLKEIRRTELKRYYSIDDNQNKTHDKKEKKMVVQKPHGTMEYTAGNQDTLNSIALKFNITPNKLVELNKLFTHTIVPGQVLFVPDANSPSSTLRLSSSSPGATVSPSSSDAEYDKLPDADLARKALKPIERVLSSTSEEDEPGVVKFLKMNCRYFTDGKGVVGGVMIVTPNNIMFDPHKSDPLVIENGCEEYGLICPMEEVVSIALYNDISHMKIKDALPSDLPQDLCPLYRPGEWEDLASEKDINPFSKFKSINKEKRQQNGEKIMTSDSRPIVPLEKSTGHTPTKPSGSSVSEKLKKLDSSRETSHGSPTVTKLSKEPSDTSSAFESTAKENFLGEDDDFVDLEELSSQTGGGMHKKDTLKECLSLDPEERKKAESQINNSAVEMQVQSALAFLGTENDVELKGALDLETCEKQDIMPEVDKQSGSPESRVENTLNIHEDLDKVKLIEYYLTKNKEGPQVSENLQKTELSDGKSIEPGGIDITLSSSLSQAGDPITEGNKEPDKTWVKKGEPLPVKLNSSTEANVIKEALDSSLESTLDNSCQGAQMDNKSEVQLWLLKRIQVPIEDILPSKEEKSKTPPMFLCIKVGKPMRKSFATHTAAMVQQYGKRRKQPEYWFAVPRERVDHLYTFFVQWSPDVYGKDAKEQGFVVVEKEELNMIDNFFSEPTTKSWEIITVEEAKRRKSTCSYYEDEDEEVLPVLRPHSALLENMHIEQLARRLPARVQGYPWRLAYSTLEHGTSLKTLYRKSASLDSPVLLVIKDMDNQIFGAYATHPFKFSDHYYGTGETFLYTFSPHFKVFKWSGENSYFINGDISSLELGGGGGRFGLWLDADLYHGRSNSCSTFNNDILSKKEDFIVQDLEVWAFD
[1]
  log2 fold change: -0.003
crizotinib
  log2 fold change: -0.17
[2]
  log2 fold change: 0.012
[3]
  log2 fold change: -0.034
duvelisib
  log2 fold change: 0.091
gandotinib
  log2 fold change: -0.238 (active)
tozasertib
  log2 fold change: -0.052
[4]
  log2 fold change: 0.031
doramapimod
  log2 fold change: 0.082
ispinesib
  log2 fold change: -0.037
bafetinib
  log2 fold change: -0.017
[5]
  log2 fold change: 0.154
nilotinib
  log2 fold change: -0.044
[6]
  log2 fold change: -0.046
dasatinib
  log2 fold change: -0.144
[7]
  log2 fold change: -0.039
[8]
  log2 fold change: 0.085
[9]
  log2 fold change: 0.004
tipifarnib
  log2 fold change: -0.125
mubritinib
  log2 fold change: 0.054

## MRPS31 (UniProt Q92665)
[1]
  log2 fold change: 0.063
crizotinib
  log2 fold change: 0.024
[2]
  log2 fold change: 0.027
[3]
  log2 fold change: 0.199
duvelisib
  log2 fold change: 0.005
gandotinib
  log2 fold change: 0.121
tozasertib
  log2 fold change: -0.015
[4]
  log2 fold change: 0.073
doramapimod
  log2 fold change: 0
ispinesib
  log2 fold change: -0.28 (active)
bafetinib
  log2 fold change: 0.066
[5]
  log2 fold change: 0.042
nilotinib
  log2 fold change: -0.041
[6]
  log2 fold change: 0.093
dasatinib
  log2 fold change: -0.012
[7]
  log2 fold change: 0.065
[8]
  log2 fold change: 0.078
[9]
  log2 fold change: 0.027
tipifarnib
  log2 fold change: -0.002
mubritinib
  log2 fold change: 0.138

## MT-ATP6 (UniProt P00846)
UniProt P00846, sequence (P00846 whole entry, looked up): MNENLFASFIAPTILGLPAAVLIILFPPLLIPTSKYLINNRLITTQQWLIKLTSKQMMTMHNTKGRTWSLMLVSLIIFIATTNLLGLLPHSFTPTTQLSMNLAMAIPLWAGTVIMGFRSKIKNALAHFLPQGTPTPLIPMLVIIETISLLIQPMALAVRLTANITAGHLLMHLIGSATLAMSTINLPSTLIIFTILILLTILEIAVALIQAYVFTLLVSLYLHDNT
[1]
  log2 fold change: 0.041
crizotinib
  log2 fold change: 0.355
[2]
  log2 fold change: 0.225
[3]
  log2 fold change: 0.135
duvelisib
  log2 fold change: 0.153
gandotinib
  log2 fold change: 0.143
tozasertib
  log2 fold change: 0.045
[4]
  log2 fold change: -0.081
doramapimod
  log2 fold change: -0.038
ispinesib
  log2 fold change: 0.076
bafetinib
  log2 fold change: 0.162
[5]
  log2 fold change: 0.086
nilotinib
  log2 fold change: 0.006
[6]
  log2 fold change: 0.005
dasatinib
  log2 fold change: -0.101
[7]
  log2 fold change: -0.043
[8]
  log2 fold change: -0.024
[9]
  log2 fold change: 0.11
tipifarnib
  log2 fold change: 0.231
mubritinib
  log2 fold change: 0.028

## NME1 isoform 2 (UniProt P15531)
UniProt P15531, sequence (P15531 whole entry, looked up): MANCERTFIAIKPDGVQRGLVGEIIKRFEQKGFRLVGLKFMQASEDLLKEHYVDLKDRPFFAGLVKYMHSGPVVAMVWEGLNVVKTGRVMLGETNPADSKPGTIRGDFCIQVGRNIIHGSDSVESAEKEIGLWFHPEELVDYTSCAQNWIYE
[1]
  log2 fold change: 0.013
crizotinib
  log2 fold change: 0.012
[2]
  log2 fold change: 0.161
[3]
  log2 fold change: 0.01
duvelisib
  log2 fold change: 0.38
gandotinib
  log2 fold change: -0.144
tozasertib
  log2 fold change: -0.07
[4]
  log2 fold change: 0.195
doramapimod
  log2 fold change: -0.015
ispinesib
  log2 fold change: 0
bafetinib
  log2 fold change: 0.011
[5]
  log2 fold change: -0.175
nilotinib
  log2 fold change: -0.115
[6]
  log2 fold change: 0.182
dasatinib
  log2 fold change: -0.286
[7]
  log2 fold change: -0.003
[8]
  log2 fold change: 0.088
[9]
  log2 fold change: -0.013
tipifarnib
  log2 fold change: 0.06
mubritinib
  log2 fold change: -0.103

## MKRN2 (UniProt Q9H000)
UniProt Q9H000, sequence (Q9H000 whole entry, looked up): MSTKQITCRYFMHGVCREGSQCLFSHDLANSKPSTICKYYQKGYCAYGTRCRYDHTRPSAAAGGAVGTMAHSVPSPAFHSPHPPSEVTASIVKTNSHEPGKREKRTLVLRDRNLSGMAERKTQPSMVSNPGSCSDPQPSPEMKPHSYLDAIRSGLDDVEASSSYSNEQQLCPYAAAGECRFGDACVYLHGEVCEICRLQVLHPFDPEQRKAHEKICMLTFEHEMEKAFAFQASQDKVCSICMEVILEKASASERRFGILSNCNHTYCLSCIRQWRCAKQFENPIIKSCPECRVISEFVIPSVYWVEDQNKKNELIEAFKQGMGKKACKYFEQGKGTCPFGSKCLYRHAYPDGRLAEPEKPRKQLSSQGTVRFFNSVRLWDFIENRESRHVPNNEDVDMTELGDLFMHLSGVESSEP
[1]
  log2 fold change: -0.035
crizotinib
  log2 fold change: -0.094
[2]
  log2 fold change: -0.077
[3]
  log2 fold change: 0.117
duvelisib
  log2 fold change: -0.111
gandotinib
  log2 fold change: 0.221
tozasertib
  log2 fold change: 0.085
[4]
  log2 fold change: 0.076
doramapimod
  log2 fold change: -0.005
ispinesib
  log2 fold change: -0.161
bafetinib
  log2 fold change: 0.073
[5]
  log2 fold change: -0.194
nilotinib
  log2 fold change: -0.048
[6]
  log2 fold change: -0.062
dasatinib
  log2 fold change: -0.088
[7]
  log2 fold change: 0.066
[8]
  log2 fold change: -0.284
[9]
  log2 fold change: -0.099
tipifarnib
  log2 fold change: -0.01
mubritinib
  log2 fold change: -0.142

## NDUFB7 (UniProt P17568)
UniProt P17568, sequence (P17568 whole entry, looked up): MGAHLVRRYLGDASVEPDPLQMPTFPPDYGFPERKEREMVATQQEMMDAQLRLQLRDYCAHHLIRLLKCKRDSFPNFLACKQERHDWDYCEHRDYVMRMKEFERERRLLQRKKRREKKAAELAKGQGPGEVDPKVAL
[1]
  log2 fold change: 0.004
crizotinib
  log2 fold change: 0.001
[2]
  log2 fold change: 0.03
[3]
  log2 fold change: -0.094
duvelisib
  log2 fold change: 0.006
gandotinib
  log2 fold change: -0.02
tozasertib
  log2 fold change: -0.018
[4]
  log2 fold change: -0.041
doramapimod
  log2 fold change: 0.021
ispinesib
  log2 fold change: 0.015
bafetinib
  log2 fold change: 0
[5]
  log2 fold change: 0.164
nilotinib
  log2 fold change: -0.029
[6]
  log2 fold change: 0.057
dasatinib
  log2 fold change: 0.022
[7]
  log2 fold change: -0.053
[8]
  log2 fold change: 0.043
[9]
  log2 fold change: 0.01
tipifarnib
  log2 fold change: -0.029
mubritinib
  log2 fold change: -0.007
